Laboratory results reported in article PMC4081100, “A DNA-binding-site landscape and regulatory network analysis for NAC transcription factors in Arabidopsis thaliana”.

Columns and labels:
Assay in all cases: universal protein binding microarray (PBM); transcription factors of Arabidopsis thaliana; high values mean tight binding
Conditions in all cases: protein: recombinant; tags: GST; chain copies: 2; dsDNA, one strand shown
GST-ANAC092(1-176) = biological target: T1, GST-ANAC092(1-176) (Arabidopsis thaliana, UniProt Q9FKA0 1-176)
T1 sequence: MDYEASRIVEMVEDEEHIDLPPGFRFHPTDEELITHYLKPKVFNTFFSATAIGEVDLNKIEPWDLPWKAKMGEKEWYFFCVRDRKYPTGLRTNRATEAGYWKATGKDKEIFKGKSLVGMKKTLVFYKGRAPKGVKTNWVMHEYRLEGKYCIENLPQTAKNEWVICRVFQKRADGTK
Method in brief: (§1)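 GST-tagged NAC-domain, full-length or DNA-binding-domain proteins were induced in cells, with zinc acetate added for zinc-finger proteins. They were purified on glutathione–Sepharose 4B and quantified by A280 or anti-GST western blot. Each was applied at 200 to 500 nM final, in duplicate, to custom all-10-mer Agilent 4 × 180K arrays made double-stranded by primer extension, with gapped and ungapped 8-mers scored. Binding is the normalised enrichment score (E-score).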

GST-ANAC019 NAC domain = biological target: T2, GST-ANAC019 NAC domain (Arabidopsis thaliana, UniProt Q9C932 14-162)
T2 sequence: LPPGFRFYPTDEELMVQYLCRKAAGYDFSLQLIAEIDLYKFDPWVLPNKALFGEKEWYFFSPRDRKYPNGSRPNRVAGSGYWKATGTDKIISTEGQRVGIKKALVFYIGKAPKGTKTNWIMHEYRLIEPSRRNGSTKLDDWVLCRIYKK
Method in brief: as §1

GST-ANAC055(1-171) = biological target: T3, GST-ANAC055(1-171) (Arabidopsis thaliana, UniProt Q9LDY8 1-171)
T3 sequence: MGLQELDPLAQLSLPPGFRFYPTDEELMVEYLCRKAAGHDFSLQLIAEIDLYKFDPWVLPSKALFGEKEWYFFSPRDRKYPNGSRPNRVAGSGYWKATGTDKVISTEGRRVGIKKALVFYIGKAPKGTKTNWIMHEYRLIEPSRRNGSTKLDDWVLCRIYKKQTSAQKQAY
Method in brief: as §1

GST-ATAF1 NAC domain = biological target: T4, GST-ATAF1 NAC domain (Arabidopsis thaliana, UniProt Q39013 7-158)
T4 sequence: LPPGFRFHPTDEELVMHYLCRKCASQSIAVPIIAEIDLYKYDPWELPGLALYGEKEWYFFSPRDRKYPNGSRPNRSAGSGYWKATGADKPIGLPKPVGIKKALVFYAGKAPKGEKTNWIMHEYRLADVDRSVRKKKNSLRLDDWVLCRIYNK
Method in brief: as §1

[1] = biological target: T5, GST-ANAC092(1-285) full length (Arabidopsis thaliana, UniProt Q9FKA0 1-285)
T5 sequence: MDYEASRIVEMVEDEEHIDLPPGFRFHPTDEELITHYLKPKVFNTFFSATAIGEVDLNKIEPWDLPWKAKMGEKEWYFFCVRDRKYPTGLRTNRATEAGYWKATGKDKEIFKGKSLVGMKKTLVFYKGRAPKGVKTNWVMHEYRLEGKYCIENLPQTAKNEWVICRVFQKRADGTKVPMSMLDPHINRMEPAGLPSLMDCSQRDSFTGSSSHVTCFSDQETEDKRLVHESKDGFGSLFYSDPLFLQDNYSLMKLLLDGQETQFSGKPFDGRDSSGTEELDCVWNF
Method in brief: as §1

GST-NAP(1-166) = biological target: T6, GST-NAP(1-166) (Arabidopsis thaliana, UniProt O49255 1-166)
T6 sequence: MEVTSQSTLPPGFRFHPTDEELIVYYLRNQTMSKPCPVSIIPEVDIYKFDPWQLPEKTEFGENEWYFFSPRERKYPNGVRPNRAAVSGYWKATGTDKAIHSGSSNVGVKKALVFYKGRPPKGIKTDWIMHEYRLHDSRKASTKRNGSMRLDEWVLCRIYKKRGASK
Method in brief: as §1

GST-NST2(1-184) = biological target: T7, GST-NST2(1-184) (Arabidopsis thaliana, UniProt Q9M274 1-184)
T7 sequence: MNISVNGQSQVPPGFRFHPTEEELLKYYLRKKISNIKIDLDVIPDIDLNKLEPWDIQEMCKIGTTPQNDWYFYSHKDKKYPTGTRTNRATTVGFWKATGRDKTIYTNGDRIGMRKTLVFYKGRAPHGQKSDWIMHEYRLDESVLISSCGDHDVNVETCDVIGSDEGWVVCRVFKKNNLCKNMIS
Method in brief: as §1

GST-NTL8 NAC domain = biological target: T8, GST-NTL8 NAC domain (Arabidopsis thaliana, UniProt Q9XIN7 14-156)
T8 sequence: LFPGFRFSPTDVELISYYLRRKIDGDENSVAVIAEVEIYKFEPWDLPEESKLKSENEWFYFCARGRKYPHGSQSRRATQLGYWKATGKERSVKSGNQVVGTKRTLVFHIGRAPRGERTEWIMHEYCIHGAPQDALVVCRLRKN
Method in brief: as §1

GST-SND1(1-203) = biological target: T9, GST-SND1(1-203) (Arabidopsis thaliana, UniProt Q9LPI7 1-203)
T9 sequence: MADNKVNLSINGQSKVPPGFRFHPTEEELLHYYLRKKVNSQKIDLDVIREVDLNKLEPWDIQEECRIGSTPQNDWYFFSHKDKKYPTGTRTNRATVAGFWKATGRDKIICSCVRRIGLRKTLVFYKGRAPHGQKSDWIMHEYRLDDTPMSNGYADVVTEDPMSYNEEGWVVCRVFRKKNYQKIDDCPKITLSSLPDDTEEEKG
Method in brief: as §1

GST-VND3 NAC domain = biological target: T10, GST-VND3 NAC domain (Arabidopsis thaliana, UniProt Q9FH59 12-162)
T10 sequence: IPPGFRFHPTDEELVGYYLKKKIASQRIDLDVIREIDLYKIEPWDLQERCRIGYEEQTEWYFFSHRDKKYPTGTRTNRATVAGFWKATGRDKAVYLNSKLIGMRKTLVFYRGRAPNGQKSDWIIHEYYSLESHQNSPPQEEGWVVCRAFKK
Method in brief: as §1

GST-VND7 NAC domain = biological target: T11, GST-VND7 NAC domain (Arabidopsis thaliana, UniProt Q9C8W9 9-158)
T11 sequence: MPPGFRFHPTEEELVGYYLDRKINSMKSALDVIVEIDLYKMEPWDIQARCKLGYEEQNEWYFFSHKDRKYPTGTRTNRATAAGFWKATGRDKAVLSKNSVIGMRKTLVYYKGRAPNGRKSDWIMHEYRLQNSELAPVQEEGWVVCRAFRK
Method in brief: as §1

| Sequence | binding signal (GST-ANAC092(1-176)) [E-score] | binding signal (GST-ANAC019 NAC domain) [E-score] | binding signal (GST-ANAC055(1-171)) [E-score] | binding signal (GST-ATAF1 NAC domain) [E-score] | binding signal [1] [E-score] | binding signal (GST-NAP(1-166)) [E-score] | binding signal (GST-NST2(1-184)) [E-score] | binding signal (GST-NTL8 NAC domain) [E-score] | binding signal (GST-SND1(1-203)) [E-score] | binding signal (GST-VND3 NAC domain) [E-score] | binding signal (GST-VND7 NAC domain) [E-score] |
| --- | --- | --- | --- | --- | --- | --- | --- | --- | --- | --- | --- |
| TGCGTAAA | 0.396 | 0.205 | 0.131 | 0.216 | 0.386 | 0.162 | 0.291 | 0.0652 | 0.447 | 0.26 | 0.244 |
| TGGCGTAA | 0.44 | 0.0928 | 0.127 | 0.16 | 0.439 | 0.101 | 0.346 |  | 0.482 | 0.191 | 0.246 |
| CACGCCAA | 0.443 | 0.185 | 0.159 | 0.16 | 0.451 | 0.114 | 0.3 | 0.0657 | 0.334 | 0.0966 | 0.114 |
| CACGCAAC | 0.496 | 0.486 | 0.463 | 0.437 | 0.498 | 0.489 | 0.444 | 0.181 | 0.482 | 0.476 | 0.484 |
| GTGCCGTA | 0.427 | 0.467 | 0.432 | 0.413 | 0.449 | 0.412 | 0.263 | 0.102 | 0.377 | 0.443 | 0.453 |
| ACGTCACC | 0.452 | 0.308 | 0.32 | 0.311 | 0.463 | 0.356 | 0.237 |  | 0.408 | 0.239 | 0.28 |
| CCACACGC | 0.4 | 0.242 | 0.15 | 0.155 | 0.436 | 0.169 | 0.144 | 0.0869 | 0.213 | 0.163 | 0.181 |
| CACGTAAC | 0.466 | 0.479 | 0.452 | 0.436 | 0.467 | 0.468 | 0.279 | 0.242 | 0.321 | 0.44 | 0.47 |
| CACGTTAC | 0.467 | 0.241 | 0.293 | 0.287 | 0.476 | 0.221 | 0.328 | 0.0995 | 0.432 | 0.319 | 0.275 |
| TGCGTGAA | 0.325 | 0.327 | 0.258 | 0.234 | 0.414 | 0.189 | 0.198 |  | 0.338 | 0.281 | 0.263 |
| TGCGTACA | 0.372 | 0.307 | 0.288 | 0.272 | 0.437 | 0.289 | 0.279 | 0.0577 | 0.393 | 0.305 | 0.281 |
| ACGCAATG | 0.452 | 0.32 | 0.21 | 0.162 | 0.456 | 0.35 | 0.359 | 0.0941 | 0.437 | 0.314 | 0.311 |
| ATTACGCA | 0.35 | 0.168 | 0.276 | 0.206 | 0.37 | 0.282 | 0.292 |  | 0.431 | 0.265 | 0.253 |
| ACGGCAAT | 0.298 | 0.409 | 0.375 | 0.283 | 0.366 | 0.236 | 0.286 | 0.188 | 0.226 | 0.3 | 0.317 |
| CTCACGCA | 0.416 | 0.359 | 0.211 | 0.0962 | 0.41 | 0.171 | 0.22 | 0.0698 | 0.286 | 0.194 | 0.193 |
